In the library only some 7% were active in any assay of this set; here they are far more common.
ATXN viability = Viability Counterscreen for Primary qHTS for Inhibitors of ATXN expression. actives 0.49% (n = 400,000). Potency, µM (doses to about 56.7 µM), usual class: cytotoxic. S2 cells (HEK-293 line with an ATXN2-luciferase reporter) viability, CellTiter-Fluor protease fluorescence, 24 h. AID 651635, 2014; note: potency is the fitted concentration of half-maximal effect; nearly all actives have a fitted effect of over 40% in size
IL1B secr inh = qHTS for Inhibitors of Inflammasome Signaling: IL-1-beta AlphaLISA Primary Screen; THP-1 LPS/ATP IL-1B secretion, AlphaLISA, 16 h; active compounds read low; activity change, % at 57.5 µM; actives 4.7% (n = 360,000); in the data active = activity change below about -50%; inconclusive = mostly about -30% to -49%; note: % is set by controls: 0 for no effect and ±100 for the full control effect
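THP-1 cells pretreated 1 hr with compounds (up to 57.5 uM final), then stimulated with LPS (250 ng/mL final) plus ATP (1.25 mM final); secreted IL-1B measured by AlphaLISA after 16 hr, decreased signal indicating inhibition.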
ATXN2 expr inh = Primary qHTS for Inhibitors of ATXN expression; AID 1745845, 2022; actives 0.72% (n = 360,000); Potency, µM (doses to about 57 µM), for the others: at the top dose activity change, negative = inhibition, most hits filed as inhibitors; HEK-293 ATXN2-luciferase reporter, luminescence, 24 h; note: potency is the fitted concentration of half-maximal effect; % is set by controls: 0 for no effect and ±100 for the full control effect; nearly all actives have a fitted effect of over 55% in size
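ATXN2-luciferase reporter cells (luciferase flanked by upstream and downstream ATXN2 gene portions) were treated 24 h at 37 °C with compounds at up to 57 uM. SteadyGlo luminescence gave expression; GF-AFC fluorescence gave viability.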
a7 integrin act = qHTS for Activators of Integrin-Mediated Alleviation for Muscular Dystrophy. alpha7betagal myoblasts, beta-gal FDG fluorescence, 48 h. Potency, µM (titrated, usually from 38.3 µM), inactives show top-dose activation, hits mostly activators. actives 0.064% (n = 350,000);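 note: potency is the fitted concentration of half-maximal effect; 100% = response of the positive control SU9516; nearly all actives have a fitted effect of over 60% in size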
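alpha7betagal+/- myoblasts (passage 13, 250/well) treated 48 h at 37C with compounds at 1:260 dilution of DMSO stock. Lysed, then beta-galactosidase activity read as FDG fluorescence (ex 480/em 540) after 30 min, with pre-read for autofluorescence.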
D3 ag = qHTS of D3 Dopamine Receptor Agonist: qHTS; D(3) dopamine receptor (Homo sapiens), P35462; D3R DiscoveRx beta-arrestin cells, luminescence, 90 min; actives 0.58% (n = 410,000); AID 652048, 2013; max activation, %; in the data active = max activation above about 30%; note: 0% is about no effect
Target sequence (P35462 whole entry, looked up): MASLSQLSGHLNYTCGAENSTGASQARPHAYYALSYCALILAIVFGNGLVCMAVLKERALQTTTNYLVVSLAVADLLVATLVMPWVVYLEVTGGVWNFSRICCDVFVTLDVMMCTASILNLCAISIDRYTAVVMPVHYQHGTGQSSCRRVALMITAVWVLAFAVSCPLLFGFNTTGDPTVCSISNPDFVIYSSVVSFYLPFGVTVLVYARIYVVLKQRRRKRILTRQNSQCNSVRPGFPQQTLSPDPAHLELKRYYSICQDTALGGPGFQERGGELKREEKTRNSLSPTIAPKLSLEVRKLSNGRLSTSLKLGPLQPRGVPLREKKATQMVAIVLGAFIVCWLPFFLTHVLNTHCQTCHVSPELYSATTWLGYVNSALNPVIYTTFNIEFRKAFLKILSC
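Cells at 1500/well, incubated overnight, then treated with pinned compounds (dopamine as control) for 90 min at 37 degrees C. DiscoveRx reagent added for 30 - 60 minutes at room temperature; luminescence read.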
DRD3 antagonist = qHTS of D3 Dopamine Receptor Antagonist: qHTS; D(3) dopamine receptor (Homo sapiens), P35462; D3R cells, DiscoveRx beta-arrestin luminescence, antagonist mode; active compounds read low; max response, negative = inhibition, %; actives 2.5% (n = 360,000); in the data active = max response below about -50%; inconclusive = no clear call, values can overlap the other calls; note: % is set by controls: 0 for no effect and ±100 for the full control effect
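Cells plated overnight at 1500 cells/well, then exposed to library compounds with dopamine controls for 90 minutes at 37 degrees C. DiscoveRx reagent added for 30–60 minutes at room temperature; luminescence read, quantitative HTS format.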
* = called active by the depositor; i = inactive; ? = inconclusive; nt = no result given. Unless noted, calls come from the whole dose curve; as a rule, active = well fitted curve in the direction sought with a large enough effect; inconclusive = small, poorly fitted or top-dose-only effect, or another doubt; inactive = no such curve, though single readings can be large; an effect the other way counts as inactive or inconclusive.

SMILES | ATXN viability | IL1B secr inh | ATXN2 expr inh | a7 integrin act | D3 ag | DRD3 antagonist
CSc1nc2nc3c(cc2c(=O)n1-c1ccccc1C)COC(C)(C)C3 | i | 11 | nt | -10% | 1 | 1
COc1ccc(CCn2c(SCC(=O)Nc3cc(C)on3)nc3ccccc3c2=O)cc1OC | i | 1 | 3% | 16% | 1 | 4
COc1ccc(C(=O)NCCn2cc(SCC(=O)NCc3ccco3)c3ccccc32)cc1 | ? | -2 | 15% | -25% | 4 | -69*
O=C(CSc1nnc(CNC(=O)c2ccco2)o1)NC1CCCC1 | i | -2 | 3% | -11% | 2 | 10
COc1cccc(C=C(C(C)=O)C(=O)c2ccccc2)c1 | nt | -113* | ? | nt | -8 | -21
Nc1ccccc1C(=O)NCCCN1CCN(c2cccc(Cl)c2)CC1 | i | ? | -24% | -10% | -10 | -73*
O=C(/C=C/c1ccccc1)CC(O)(c1ccccc1)C(F)(F)F (centres undefined) | ? | -99* | ? | -27% | -26 | ?
Cc1cccc2sc(N(CCCN(C)C)C(=O)c3sc4ccccc4c3Cl)nc12 | i | 0 | -24% | -11% | -1 | -4
O=C(O)CC(CCc1ccccc1)OC1OC(CO)C(O)C(O)C1O (centres undefined) | i | -13 | 3% | 9% | 33* | 0
CCC(c1nnnn1Cc1cccs1)N1CCN(C2CCCC2)CC1 (centres undefined) | i | -20 | -9% | -1% | 3 | -63*
CN1/C(=C\C=N\O)C(C)(C)c2ccccc21 | i | 22 | 14% | 10% | 2 | -13
COc1cccc(-c2nc(NCC3CCCO3)c3ccccc3n2)c1O (centres undefined) | ? | -84* | -11% | 0% | 8 | 20
COc1ccc(NC(=O)COC(=O)c2ccc(Cl)c(S(N)(=O)=O)c2)c([N+](=O)[O-])c1 | i | -25 | -5% | 5% | 6 | -9
CC(C)c1cnn2c(NCc3ccccc3)cc(N[C@@H](CO)[C@H](O)CO)nc12 | nt | nt | 0.27µM* | nt | nt | nt
CCCCc1ccc(NC(=O)N2CCN(c3cc(C)nc4ccccc34)CC2)c(C)c1 | ? | -67* | 18µM* | -7% | 3 | 2
CC1CCN(CCCOc2ccc(Cl)cc2Br)CC1 | i | 6 | 6% | -27% | -23 | -89*
CCC(O)CNC(=O)NC(=C(Cl)Cl)c1ccc(C)c(F)c1 (centres undefined) | i | -73* | -2% | -53% | -7 | 0
Cc1ccc(S(=O)(=O)CCC(=O)N(CCCN2CCOCC2)c2nc3ccccc3s2)cc1 | ? | -72* | ? | -53% | -24 | -20
COc1ccc(C(=O)CC(=O)C(=O)Nc2ccc(Cl)cc2)cc1 | i | 3 | 1% | -28% | 5 | -1
O=C(Cc1nc2ccccc2[nH]1)c1ccc(Cl)cc1 | nt | -99* | 22% | 26% | -3 | -4
CC(C)(CNC(=S)NCCc1ccccc1)CNC(=S)NCCc1ccccc1 | ? | -70* | ? | -37% | 0 | -23
Cc1ccc(C)c(NC(=O)CSc2nnc([C@@H]3CCCN3C(=O)OC(C)(C)C)o2)c1 | i | 0 | -9% | 18% | 0 | ?
Cc1sc2ncnc(N3CCC(C(=O)Nc4cc(C(F)(F)F)ccc4OCC(F)(F)F)CC3)c2c1C | i | -56* | -22% | -9% | 7 | 23
O=c1ccc(-c2ccccc2)nn1Cc1ccccc1F | i | -62* | -1% | 4% | 0 | -1
O=C(Nc1ccc(S(=O)(=O)Nc2ncccn2)cc1)c1ccc(Br)o1 | ? | 14 | nt | -9% | 3 | 11
O=[N+]([O-])c1cc(Cl)ccc1Nc1ccccc1 | i | 17 | nt | -11% | 0 | 1

Source: PubChem
